# Records with an inconclusive call do not appear. Entries that show only a call come without a potency. A number with no mark means an inactive call. Calls of active or inactive are those of the source. Calls come from the whole dose curve; as a rule, active = well fitted cell-killing curve with a large enough effect; inconclusive = small, poorly fitted or top-dose-only effect, or effect the other way; inactive = flat fitted curve, though single readings scatter.
# Tested on: OV90
# Assay: Primary qHTS to identify gynecologic anti-cancer compounds using libraries of approved drugs and bioactive compounds (AID 1345084); note: nearly all actives have a fitted effect of over 55% in size
# Details: Gynecologic cancer cell panel viability, ATPlite luminescence, 48 h; series mostly up to 57.5 µM
# Summary of the method: (§1)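 In this quantitative HTS, cell killing is estimated from loss of ATP-dependent luciferase light. Cells see five compound concentrations over a 48 h exposure.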
Compound,Potency,"activity change, negative = cytotoxicity"
CC(C)CC(=O)n1cc(C(N)=O)c(=O)cc1C(O)c1ccccc1 (configuration not stated),inactive,–
CC1(C)CC[C@]2(C(=O)O[C@@H]3O[C@H](CO)[C@@H](O)[C@H](O)[C@H]3O)CC[C@]3(C)C(=CCC4[C@@]5(C)C[C@@H](O)[C@H](O)C(CO)(CO)C5CC[C@]43C)C2[C@@H]1O (some centres not stated),inactive,–
OC[C@H]1O[C@@H](OC(CCCCc2ccc(O)cc2)CCc2ccc(O)cc2)[C@H](O[C@@H]2OC[C@](O)(CO)[C@H]2O)[C@@H](O)[C@@H]1O (some centres not stated),inactive,–
Cn1c(=O)cc(N2CCCC(N)C2)n(Cc2ccccc2C#N)c1=O (configuration not stated),inactive,–
CC[C@H]1OC(=O)C[C@@H](O)[C@H](C)[C@@H](O[C@@H]2O[C@H](C)[C@@H](O)[C@H](N(C)C)[C@H]2O)[C@@H](CCN2C[C@H](C)C[C@H](C)C2)C[C@@H](C)C(=O)/C=C/C(C)=C/[C@@H]1CO[C@@H]1O[C@H](C)[C@@H](O)[C@@H](OC)[C@H]1OC,inactive,–
C[C@@H]1C[C@H]2[C@@H]3CCC4=CC(=O)C=C[C@]4(C)[C@@]3(F)[C@@H](O)C[C@]2(C)[C@@]1(O)C(=O)COP(=O)(O)O,inactive,–
CC(=O)OC(C)OC(=O)C(C)c1ccc(-c2ccccc2)c(F)c1 (configuration not stated),inactive,–
CCC(C)/C=C(C)/C=C/C1=CC2=C(Cl)C(=O)C(C)(OC(C)=O)C(=O)C2=CN1CCCC(=O)O (configuration not stated),inactive,–
NS(=O)(=O)OC[C@@H]1C[C@@H](n2ccc3c(N[C@H]4CCc5ccccc54)ncnc32)C[C@@H]1O,inactive,–
CC(C)CC1(C(=O)OCc2ccc(O[C@@H]3O[C@H](CO)[C@@H](O)[C@H](O)[C@H]3O)cc2)CC(=O)OC(C(=O)O)CC(=O)OCC2OC(O1)C(OC(=O)/C=C/c1ccc(O)cc1)C(O)C2O (some centres not stated),–,-14.4% [at 11.6 µM]
OC[C@H]1O[C@@H](OCCc2ccc(O)cc2)[C@H](O)[C@@H](O)[C@@H]1O,inactive,–

# Tested on: PA-1
# Assay: as above
# Details: Gynecologic cancer cell panel viability, ATPlite luminescence, 48 h; series mostly up to 57.5 µM
# Summary of the method: as §1
Compound,Potency,"activity change, negative = cytotoxicity"
NC(Cc1c[nH]c2ccccc12)C(=O)NC(CCC(=O)O)C(=O)O (configuration not stated),inactive,–
C[C@@H]1O[C@@H](O[C@H]2[C@H](OC(=O)[C@]34CCC(C)(C)C[C@H]3C3=CCC5[C@@]6(C)C[C@H](O)[C@H](O[C@@H]7O[C@H](CO)[C@@H](O[C@@H]8O[C@H](CO)[C@@H](O)[C@H](O)[C@H]8O)[C@H](O)[C@H]7O)[C@@](C)(CO)C6[C@H](O)C[C@@]5(C)[C@]3(C)C[C@H]4O)OC[C@H](O)[C@@H]2O)[C@H](O)[C@H](O)[C@H]1O[C@@H]1OC[C@@H](O)[C@H](O[C@@H]2OC[C@](O)(CO)[C@H]2O)[C@H]1O (some centres not stated),–,-7.05% [at 6.55 µM]
CC(C)C1=CC2=CCC3[C@](C)(CCC[C@@]3(C)C(=O)O)C2CC1=O (some centres not stated),inactive,–
CC1(C)CC[C@]2(C(=O)O[C@@H]3O[C@H](CO)[C@@H](O)[C@H](O)[C@H]3O)CC[C@]3(C)C(=CCC4[C@@]5(C)C[C@@H](O)[C@H](O)[C@@](C)(CO)C5CC[C@]43C)C2C1 (some centres not stated),inactive,–
COc1ccc([C@H]2Cc3cccc(O)c3C(=O)O2)cc1,inactive,–
O=C(O)C[C@@H](NC(=O)c1cc(-c2ccc(-c3ccncc3)cc2)cs1)c1ccccc1,inactive,–
C[C@@H]1CC[C@]2(C(=O)O)CC[C@]3(C)C(=CCC4[C@]5(C)C(CC[C@]43C)C(C)(C)[C@@H](O)[C@H](O)[C@@H]5O)C2[C@]1(C)O (some centres not stated),inactive,–
CCC(=O)NS(=O)(=O)c1ccc(-c2c(-c3ccccc3)noc2C)cc1,inactive,–
CC(C)(C)c1cc(CN2CCN(CC(O)c3ccc(Cl)cc3)CC2)cc(C(C)(C)C)c1O (configuration not stated),inactive,–
CCOc1nc2cccc(C(=O)O)c2n1Cc1ccc(-c2ccccc2-c2noc(=O)[nH]2)cc1,inactive,–
CC1(O)CCC2C(C(=O)O)=COC(OC3OC(CO)C(O)C(O)C3OC(=O)/C=C/c3ccc(O)cc3)C21 (configuration not stated),inactive,–
COc1c2c(c(C)c3c1C(=O)OC3)O[C@@]1(C)C[C@@H](O)[C@]34O[C@](OC)(CC[C@]3(C)[C@H]1C2)OC4(C)C,inactive,–
CN1Cc2c(N)cccc2C(c2ccccc2)C1 (configuration not stated),inactive,–
COC(=O)CC1(O)C(=O)Nc2ccccc21 (configuration not stated),inactive,–
CC1=C2[C@@H]([C@H](C)CC[C@H]2/C=C(\C)C(=O)O)[C@H](O)C1,inactive,–
C[C@]12C=CC(=O)C=C1CC[C@@H]1[C@@H]2[C@@H](O)C[C@@]2(C)[C@H]1CC[C@]2(O)C(=O)COC(=O)CCC(=O)O,inactive,–

# Source: PubChem BioAssay (NCATS)
